Experimental data published in PubChem BioAssay (NCI).
The panel holds about 83,000 compounds, 20% with a hit somewhere; the sample as a whole holds those more often.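 Values shown are percent growth following 48 h exposure of cells in 96-well plates to a single concentration of compound; below 10 was considered active.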 Values without a mark were called inactive. Active and inactive are the calls of the source.

How the values were obtained:
Assay in all cases: NCI-60 one-dose screen, 48 h (100 = growth as untreated, 0 = no growth, -100 = all killed)
Conditions in all cases: 10 µM unless noted
SK-MEL-2 melanoma = test system: SK-MEL-2 melanoma
EKVX NSCLC = test system: EKVX NSCLC
SN12C renal = test system: SN12C renal
UO-31 renal = test system: UO-31 renal
TK-10 renal = test system: TK-10 renal
ACHN renal = test system: ACHN renal
CAKI-1 renal = test system: CAKI-1 renal
CCRF-CEM leukemia = test system: CCRF-CEM leukemia
MOLT-4 leukemia = test system: MOLT-4 leukemia
SR leukemia = test system: SR leukemia
RPMI-8226 leukemia = test system: RPMI-8226 leukemia
OVCAR-8 ovarian = test system: OVCAR-8 ovarian
OVCAR-5 ovarian = test system: OVCAR-5 ovarian
OVCAR-4 ovarian = test system: OVCAR-4 ovarian
SK-OV-3 ovarian = test system: SK-OV-3 ovarian
IGROV1 ovarian = test system: IGROV1 ovarian
OVCAR-3 ovarian = test system: OVCAR-3 ovarian
HS 578T breast = test system: HS 578T breast
NCI/ADR-RES ovarian = test system: NCI/ADR-RES ovarian
A498 renal = test system: A498 renal

Row | SMILES | growth (SK-MEL-2 melanoma) | growth (EKVX NSCLC) | growth (SN12C renal) | growth (UO-31 renal) | growth (TK-10 renal) | growth (ACHN renal) | growth (CAKI-1 renal) | growth (CCRF-CEM leukemia) | growth (MOLT-4 leukemia) | growth (SR leukemia) | growth (RPMI-8226 leukemia) | growth (OVCAR-8 ovarian) | growth (OVCAR-5 ovarian) | growth (OVCAR-4 ovarian) | growth (SK-OV-3 ovarian) | growth (IGROV1 ovarian) | growth (OVCAR-3 ovarian) | growth (HS 578T breast) | growth (NCI/ADR-RES ovarian) | growth (A498 renal)
1 | CN(C)Cc1ccc(C(=O)Nc2ccc3ncnc(Nc4ccc(Oc5cccc(F)c5)c(Cl)c4)c3c2)cc1 | -27.1% (active) | 35.5% | 11.4% | 16% | 1.66% (active) | -85.8% (active) | -42.2% (active) | -0.132% (active) | -13.2% (active) | -18.1% (active) | -24.7% (active) | 14.2% | -28.7% (active) | -24.4% (active) | 19% | -50.7% (active) | -24.2% (active) | -11.7% (active) | 22.7% | 
2 | O=c1nc(Nc2nc3ccccc3s2)[nH]c(=O)c2ccccc12 | 110% | 95.2% | 98.6% | 89.4% | 119% | 89.8% | 85.2% |  | 102% | 90.7% | 106% |  | 107% | 102% | 64.3% | 100% | 109% | 109% | 103% | 77.4%
3 | Cc1ccc2[nH]c(=O)c3c(c2c1)OC(N)=C(C#N)C31C(=O)c2cccc3cccc1c23 (stereo not drawn) | 110% | 102% | 97.8% | 77.7% | 123% | 95.5% | 90.9% | 95.3% | 88.1% | 92.9% | 97.8% | 103% | 97.4% | 89.4% | 105% | 90% | 101% | 93.9% | 102% | 
4 | CCCCCCCCCCCCCCCCCCOc1ccccc1CC(=O)OCC[N+]1(C)CCOCC1 | 91.5% | 86.7% | 31.4% | 67.9% | 43.5% | 89.6% | 49.1% |  | 46.9% | 50.7% |  | 41% | 63.1% | 60.5% | 100% | -9.88% (active) | 65.4% | 55.1% | 104% | 64.1%
5 | Nc1c(C(=O)Nc2ccccn2)sc2nc3c(cc12)C(O)CCC3 (stereo not drawn) | 43.8% | 42.1% | 44.3% | 43.6% | 47.4% | 46.2% | 28.9% | 6.62% (active) | 34% | 14.4% | 2.23% (active) | 36.5% | 46.7% | 59.4% | 17.4% | 47.9% | -19.1% (active) | 6.09% (active) | 17.7% | 
6 | CCOC(=O)c1c(NC(=O)c2ccc(C(C)(C)C)cc2)sc2cc(O)ccc12 | 112% | 94.9% | 99.6% | 70.4% | 129% | 97.5% | 85.9% | 80.1% | 82.3% | 87.9% | 104% | 92.7% | 104% | 104% | 109% | 80.8% | 110% | 105% | 89.2% | 
7 | COc1ccc(OC)c(-c2cn3nc(-c4c[nH]c5ccc(Br)cc45)sc3n2)c1 | 86.3% | 36.9% | 44.2% | 45% | 62% | 38.8% | 29.7% | 32.8% | 48.8% | 22.1% | 79.3% | 25.6% | 47.9% | -21.3% (active) | 80.8% | 40.6% | 60% | 43.7% | 32.1% | 
8 | Fc1ccc(COc2ccc(Nc3ncnc4sc5c(c34)CCCC5)cc2)cc1 | 84.4% | 94.3% | 81.1% | 78.5% | 84% | 95.2% | 99.6% |  | 87.4% | 95.8% | 79.4% | 101% | 112% | 110% | 92.6% | 95.3% | 93.2% |  | 95.9% | 86.2%
9 | COC(=O)C1=Nc2ccc(F)cc2/C1=C\c1sc(Nc2ccc(O)cc2)nc1O | 47.3% | 89.8% | 85.7% | 62.6% | 96.9% | 84.9% | 55.5% | 28.2% | 30.4% | 24.2% | 62% | 83% | 98% | 64.8% | 102% | 68.5% | 19.8% | 46.1% | 94.5% | 
10 | O=c1[nH]cnc2c1C(c1ccc(Br)cc1)c1sc3c(F)cccc3c1O2 (stereo not drawn) | 110% | 90.9% | 98.3% | 76% | 107% | 95.1% | 82.1% | -50.7% (active) | 37% | 54.7% | 60.4% | 95.3% | 90.7% | 94.9% | 117% | 84.4% | 107% | 85.2% | 100% | 
11 | COc1ccc(/C=C/C(=O)c2ccc(NC(=O)CSc3nnc(-c4cc(-c5ccccc5)nc5ccccc45)n3-c3ccccc3)cc2)cc1 | 107% | 98% | 92.7% | 100% | 112% | 95.7% | 90% |  | 80.2% | 79.7% |  | 93.5% | 93.4% | 96% | 109% | 111% | 102% | 93.1% | 97.1% | 85.3%
12 | O=C(Cn1nnc([N+](=O)[O-])n1)c1ccccc1 | 73.3% | 100% | 102% | 85.1% | 92% | 107% | 77.7% | 58.6% | 95.3% | 84.3% | 40.6% | 101% | 114% | 91.5% | 99.8% | 96.1% | 100% | 106% | 98.4% | 
13 | Cc1cc2oc(=O)cc(CP(=O)(O)O)c2cc1O | 102% | 97.1% | 93.5% | 70.4% | 107% | 101% | 90.9% |  | 104% | 106% | 118% | 99.5% | 94% | 103% | 105% | 91.6% | 102% |  | 105% | 80.8%
14 | Cc1ccc(C)n1/C=C/n1c(C)ccc1C | 109% | 85.9% | 118% | 93.6% | 93.5% | 112% | 69.5% | 88.4% | 117% | 122% | 78.6% | 99.3% | 101% | 98.4% | 100% | 16.2% | 146% | 113% | 92.4% | 
15 | COc1ccc(C2=CN3CC=CCC3CC2=O)cc1 (stereo not drawn) | 92.1% | 104% | 97% | 95.6% | 103% | 115% | 99.7% | 108% | 95% | 90.3% | 97.9% | 91% | 106% | 109% | 106% | 111% | 102% | 98.3% | 107% | 
16 | COc1ccc(Cc2nnc(Nc3nc4ccccc4s3)s2)cc1 | 107% | 96.1% | 94.2% | 81.2% | 103% | 97.2% | 96.1% | 97.7% | 105% | 60.6% | 107% | 103% | 89.1% | 105% | 115% | 94% | 103% | 94.6% | 95.7% | 
17 | CCN(CC)S(=O)(=O)c1ccc(S(=O)(=O)N2CCC[C@@H](C(=O)N3CCN(C(=O)OC(C)(C)C)CC3)C2)cc1 | 101% | 54.9% | 87.4% | 73.6% | 78.6% | 71.4% | 52.1% | 66.9% | 60.8% | 31.7% | 53.7% | 63.3% | 102% | 26.1% | 90.5% | 86.1% | 73.5% | 87.2% | 62% | 
